# RORgamma inh – blocks mouse ROR gamma transcriptional activity; P51450; Drosophila S2 Gal4-RORgamma UAS-luciferase reporter, 20 h; Potency, µM (doses to about 53.6 µM), actives largely listed as inhibitors; actives 5.4% (n = 310,000); AID 2551; further: nearly all actives have a fitted effect of over 60% in size
# Target sequence (P51450 whole entry, looked up, the tested form may be a part): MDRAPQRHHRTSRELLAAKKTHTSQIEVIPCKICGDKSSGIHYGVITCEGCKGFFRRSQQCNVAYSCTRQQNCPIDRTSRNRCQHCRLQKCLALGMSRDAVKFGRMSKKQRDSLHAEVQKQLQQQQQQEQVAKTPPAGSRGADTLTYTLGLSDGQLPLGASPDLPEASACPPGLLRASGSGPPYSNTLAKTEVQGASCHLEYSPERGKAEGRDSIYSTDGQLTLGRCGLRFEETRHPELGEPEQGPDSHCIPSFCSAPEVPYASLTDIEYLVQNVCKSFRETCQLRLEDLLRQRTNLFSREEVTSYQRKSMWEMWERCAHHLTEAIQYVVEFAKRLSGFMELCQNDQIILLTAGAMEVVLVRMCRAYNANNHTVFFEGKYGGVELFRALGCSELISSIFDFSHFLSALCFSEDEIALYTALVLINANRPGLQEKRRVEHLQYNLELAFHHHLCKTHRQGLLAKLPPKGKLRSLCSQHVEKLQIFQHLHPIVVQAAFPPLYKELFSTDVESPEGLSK
#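 Luminescence from a UAS-regulated Photinus luciferase reporter in stably transfected Drosophila Schneider cells is measured; decreased signal marks ROR gamma inhibition. Fusion expression is induced by 700 uM copper sulfate for 20 hr.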
# DT40 TDP1 no CPT – qHTS for Inhibitors of human tyrosyl-DNA phosphodiesterase 1 (TDP1): qHTS in cells in absence of CPT | DT40 Tdp1-/- hTDP1 cells, no CPT, ATP luminescence, 48 h | Potency, µM (highest dose often 46.2 µM), usual class: inhibitors | actives 15% (n = 420,000) | AID 686978, 2013; further: nearly all actives have a fitted effect of over 55% in size
#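 Luminescent ATP content (CellTiter-Glo) served as the growth readout. Knockout chicken DT40 cells expressing human TDP1 were exposed to compounds without camptothecin for a minimum 48 hr at 37 °C.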
# TDP1 cell CPT – growth inhibition of DT40 Tdp1-/-;hTDP1 cells with camptothecin (screen for TDP1 inhibitors). AID 686979. Potency, µM (highest dose often 46.2 µM), hits mostly inhibitors. actives 12% (n = 420,000). chicken DT40 Tdp1-/-;hTDP1 cells + 20 nM CPT, ATP luminescence, 48 h; further: nearly all actives have a fitted effect of over 55% in size
#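 Chicken DT40 Tdp1-/- cells complemented with human TDP1, 400 cells/well, exposed to compounds plus 20 nM camptothecin for at least 48 h at 37 C; viability read as ATP content by CellTiter-Glo luminescence.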
# ELG1 repair inh – blocks ELG1-dependent DNA repair in HEK293T cells. HEK293T ELG1-luciferase reporter, luminescence, 16 h; DNA damage induced by 5-fluorouridine. Potency, µM (titrated, usually from 46.1 µM), actives largely listed as inhibitors. actives 2.3% (n = 330,000). AID 504467; further: nearly all actives have a fitted effect of over 55% in size
#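 Step one: seed 2,000 cells per well. Step two: pin-transfer compound or DMSO alongside 5-fluorouridine. Step three: incubate 16 hr, 37 °C, 5% CO2. Step four: add ONE-Glo, wait 30 min, read luminescence.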
# 12-LOX inh – inhibitors of human 12S-lipoxygenase ALOX12; actives 1.1% (n = 580,000); purified 12hLO, xylenol orange hydroperoxide absorbance; Potency, µM (doses to about 108 µM), hits mostly inhibitors; AID 1671190
#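 Purified human 12hLO at 150 nM in 25 mM Hepes, 0.01% Triton X-100, pH 7.0, preincubated 15 min at room temperature with compound. Reaction started with 40 uM arachidonic acid, 30 min at room temperature. Hydroperoxide measured by Fe-xylenol orange, 573/405 nm absorbance ratio.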
# VP16 counter – counter-screen for ROR gamma inhibitors: Gal4-VP16 reporter | Potency, µM (top dose mostly 53.6 µM), usual class: inhibitors | Drosophila S2 Gal4-VP16 UAS-luciferase, luminescence, 20 h | AID 2546 | actives 3.5% (n = 310,000);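 further: Gal4-VP16 expression switched on by copper sulfate through the metallothionein promoter; nearly all actives have a fitted effect of over 50% in size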
# A number is an active result; i = inactive; ? = inconclusive; nt = not tested or not shown; [ ] = another dose, or the depositor's remark. An excerpt weighted towards active compounds, which were near 15% of everything screened. The call rests on the fitted dose curve; in most records, active means well fitted curve in the direction sought with a large enough effect; inconclusive means small, poorly fitted or top-dose-only effect, or another doubt; inactive means no such curve, though single readings can be large; an effect the other way counts as inactive or inconclusive.
SMILES,RORgamma inh,DT40 TDP1 no CPT,TDP1 cell CPT,ELG1 repair inh,12-LOX inh,VP16 counter
Cc1cc(=O)n2[nH]c(N)c(N=Nc3ccccc3)c2n1,?,29µM,?,i,i,i
COc1ccc2c(c1)c(C(C)=O)c(C)n2CCc1ccc(OC)c(OC)c1,i,i,i,i,i,i
Cc1ccc(CNC(=O)C(=O)NCCC2CCCCN2S(=O)(=O)c2ccc(C)cc2)cc1 (stereo not drawn),nt,?,23µM,?,i,nt
Cc1nn(CC(=O)N2CCc3ccccc32)c(C)c1S(=O)(=O)N1CCCC(C(=O)NC2CC2)C1 (stereo not drawn),nt,nt,nt,nt,i,nt
CCOP(=O)(OCC)C(NC(=O)Nc1ccccc1)c1ccccc1 (stereo not drawn),11µM,i,i,i,i,i
COc1cc(NS(=O)(=O)c2cc3c(cc2C)N(C)CCO3)cc(OC)c1OC,nt,15µM,21µM,nt,i,nt
Cc1ccccc1OCC(=O)Nc1ccccc1NC(=O)c1ccco1,i,i,i,i,i,i
COc1ccc(-c2oc3ccc(-c4cc(OC)c(OC)c(OC)c4)cc3c2C#Cc2ccsc2)cc1,i,?,?,i,i,i
COc1cc(-c2nc(C(=O)NC3CCN(Cc4ccccc4)CC3)cc3c2[nH]c2ccccc23)cc(OC)c1OC,i,13µM,12µM,?,nt,?
COc1cc(C2Nc3cccc4cccc(c34)N2)ccc1OC(C)=O,i,16µM,16µM,i,nt,i
Cc1ccc(C(NC(=O)C2CCCCC2)c2ccccc2)cc1 (stereo not drawn),nt,nt,nt,nt,i,nt
COc1ccc(-c2ccc3c(c2)c(Sc2ccccc2)c(-c2ccccc2)n3C)cn1,nt,?,?,nt,i,nt
Cc1cc(C)c(NC(=S)NCCO)c(C)c1,i,i,i,i,i,i
COc1cccc2[nH]c3c(N4CCCC(C)C4)ncnc3c12 (stereo not drawn),i,23.1µM,?,i,i,i
O=C(c1ccc(C(F)(F)F)cc1)N1CCC(N2CCCS2(=O)=O)CC1,nt,nt,nt,nt,i[6.33 µM],nt
COc1cccc(-n2nc(C(=O)Nc3cccc(C(F)(F)F)c3)c3ccccc3c2=O)c1,nt,nt,nt,nt,i,nt
N#CC1=C(N)OC2=C(C(=O)CC(c3ccccc3)C2)C1c1ccoc1 (stereo not drawn),?,i,i,i,i,i
Clc1ccc(CN2CCc3c([nH]c4ccccc34)C2)cc1Cl,i,15µM,?,?,?,i
COc1ccc(C2(C)N(O)C(C)C(c3cccs3)=[N+]2[O-])cc1 (stereo not drawn),nt,nt,nt,nt,i,nt
CC(=O)c1cccc(-c2ccnc3c2CC(C(=O)Nc2cccc(OC(F)(F)F)c2)O3)c1 (stereo not drawn),nt,?,i,nt,?,nt
COc1ccc(NC(=O)c2c(-c3c(Cl)cccc3Cl)noc2C)c(OC)c1,i,?,?,23µM,i,i
COc1ccc(-c2cc(C(C)=O)c(C)n2CCC(=O)NCc2ccc(C)cc2)cc1,nt,?,?,nt,i,nt
Cn1c(=O)c2c(nc(NCCc3ccccc3)n2Cc2ccc(F)cc2)n(C)c1=O,?,5.2µM,3.7µM,12µM,i,22µM
Cc1cc(C)cc(OCCn2c(C3CC(=O)N(c4ccccc4Cl)C3)nc3ccccc32)c1 (stereo not drawn),nt,20.6µM,?,nt,i,nt
Cc1c(CCOC(=O)c2ccc(Cl)cc2Cl)sc[n+]1CC(=O)c1ccc(Br)cc1,nt,18.4µM,?,?,?,nt
SMILES,RORgamma inh,DT40 TDP1 no CPT,TDP1 cell CPT,ELG1 repair inh,12-LOX inh,VP16 counter
CCOc1ccc(N(CC(=O)N2CCN(c3ccccc3OC)CC2)S(=O)(=O)c2ccc(C)cc2)cc1,nt,21µM,?,?,i,nt
O=C(NCC(O)c1ccccc1C(F)(F)F)c1cccc(-n2cnnc2)c1 (stereo not drawn),nt,nt,nt,nt,i,nt
O=[N+]([O-])c1ccc(S(=O)(=O)Nc2nc3ccccc3nc2Nc2ccccc2)cc1,8.9µM,2.9µM,3.3µM,?,i,?
Cc1ccc(C(=O)Nc2cnc3ccccn3c2=O)cc1,i,i,i,?,i,?
COC(=O)c1ccccc1NC(=O)C1CCCN(S(=O)(=O)c2ccc(F)cc2)C1 (stereo not drawn),i,10µM,15µM,?,i,i
CC(OC(=O)c1ccc(Cl)c(S(=O)(=O)N2CCCC2)c1)C(=O)NC1CCCCC1C (stereo not drawn),i,nt,nt,i,nt,i
COc1ccc(/C=C/c2onc(C)c2S(=O)(=O)N2CCC(C(=O)N3CCC(C)CC3)CC2)cc1,i,16µM,16µM,?,i,i
CC(C)C[C@H]1CNC(=O)C(=O)N1CC1CCN(CCC(C)c2ccccc2)CC1 (stereo partly drawn),nt,i,i,nt,?,nt
COCCOC1CCOC2(CCN(C(=O)c3cccc(C)c3)CC2)C1 (stereo not drawn),nt,nt,nt,nt,i,nt

# Source: PubChem (National Center for Advancing Translational Sciences (NCATS))
